Compound activity deposited in PubChem BioAssay by National Center for Advancing Translational Sciences (NCATS).
An excerpt weighted towards active compounds, which were near 12% of everything screened.
JMJD2A Tudor inh = JMJD2A Tudor domain (human) inhibition | hit rate 4.4% among 390,000 | Potency, µM (highest dose often 114 µM), actives largely listed as inhibitors | O75164 | AlphaScreen JMJD2A-Tudor / H3K4me3 peptide binding; note: nearly all actives have a fitted effect of over 50% in size
HP1b chromo inh = inhibitors of HP1-beta chromodomain binding to methylated histone tails; P83916; AlphaScreen HP1-beta / biotin-H3K9me3 peptide binding; Potency, µM (titrated, usually from 114 µM), actives largely listed as inhibitors; hit rate 0.56% among 390,000; AID 540317; note: nearly all actives have a fitted effect of over 70% in size
Target sequence (P83916 whole entry, looked up): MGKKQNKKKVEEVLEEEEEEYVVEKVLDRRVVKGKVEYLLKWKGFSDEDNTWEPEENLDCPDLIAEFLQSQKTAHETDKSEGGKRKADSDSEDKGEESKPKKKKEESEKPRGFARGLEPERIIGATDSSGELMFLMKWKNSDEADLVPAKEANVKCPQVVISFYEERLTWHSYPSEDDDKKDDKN
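HP1-beta protein (50 nM final) preincubated 30 min at room temperature with biotinylated H3(1-18)K9me3 peptide (50 nM) in PBS pH 7.4, 0.01% Tween-20, then compound added for 30 min. AlphaScreen streptavidin donor/nickel chelate acceptor beads (10 ug/mL final), 30 min dark, luminescence read.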
TDP1 inh = blocks human tyrosyl-DNA phosphodiesterase 1 | hit rate 0.28% among 350,000 | Q9NUW8 | Potency, µM (highest dose often 130 µM), hits mostly inhibitors | recombinant TDP1, AlphaScreen DNA substrate cleavage; note: nearly all actives have a fitted effect of over 40% in size
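Compounds were preincubated with Tdp1 (1 nM final) for 15 min at room temperature before substrate (15 nM final) started a 5 min reaction; beads (10 ug/ml final) were then added for 10 min before AlphaScreen detection.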
BAZ2B inh = blocks human BAZ2B. Q9UIF8. AlphaScreen BAZ2B-H3K14Ac peptide displacement. Potency, µM (highest dose often 114 µM), usual class: inhibitors. hit rate 4.4% among 360,000. AID 504333; note: nearly all actives have a fitted effect of over 60% in size
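AlphaScreen luminescence quantifies BAZ2B engagement of H3K14Ac peptide; the protein and biotinylated peptide are both at 50 nM final, buffer PBS pH 7.4 with 0.01% Tween-20, all steps at room temperature.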
Sfp PPTase inh = Sfp phosphopantetheinyl transferase inhibition. Q9F4F7. Biochemical Sfp PPTase activity, qHTS. Potency, µM, usual class: inhibitors. hit rate 3.5% among 310,000. AID 1490;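 note: the enzyme is Sfp with the accession as filed and its product quenches rhodamine fluorescence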
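Compounds were incubated with enzyme (final 15 nM) for 15 min at room temperature before substrate addition started the reaction. Fluorescence at 525 nm excitation, 598 nm emission was recorded immediately and after 30 minutes.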
G9a block = G9a (human) methyltransferase inhibition; AID 504332; G9a H3K9 monomethylation, AlphaScreen, 2 h; Potency, µM (top dose mostly 102 µM), actives largely listed as inhibitors; hit rate 8.8% among 350,000; Q96KQ7; note: nearly all actives have a fitted effect of over 75% in size
Target sequence (Q96KQ7 913-1193 limits assumed): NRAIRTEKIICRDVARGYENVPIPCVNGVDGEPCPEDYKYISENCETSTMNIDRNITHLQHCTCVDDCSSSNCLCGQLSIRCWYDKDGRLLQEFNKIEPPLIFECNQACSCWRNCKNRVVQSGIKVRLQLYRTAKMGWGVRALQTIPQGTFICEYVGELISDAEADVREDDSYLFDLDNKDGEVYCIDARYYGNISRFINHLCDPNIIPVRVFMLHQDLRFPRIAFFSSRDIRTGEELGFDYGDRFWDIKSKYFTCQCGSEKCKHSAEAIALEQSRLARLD
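Using a bead-based AlphaScreen, monomethylated H3K9 product from 2 h room-temperature reactions (G9a 20 nM, peptide 500 nM, SAM 20 uM) was detected with 0.5 ug/mL rabbit anti-H3K9me1 antibody.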
Hits are given with their value; n = inactive; u = inconclusive; x = no result shown; ! = not confirmed by another sample; [ ] = remark or other dose. Calls come from the whole dose curve; as a rule, active = well fitted curve in the direction sought with a large enough effect; inconclusive = small, poorly fitted or top-dose-only effect, or another doubt; inactive = no such curve, though single readings can be large; an effect the other way counts as inactive or inconclusive.

SMILES | JMJD2A Tudor inh | HP1b chromo inh | TDP1 inh | BAZ2B inh | Sfp PPTase inh | G9a block
CCCCCCCCCCCCCCCCCC(=O)OC(CC(=O)O)C[N+](C)(C)C (stereo not given) | x | x | n | x | x | 16.8µM!
COc1cc2[nH]c(=S)nc(NCc3cccnc3)c2cc1OC | n | n | x | n | n | 45µM
Cc1cc(C)cc(C(=O)NCC(=O)OCC(=O)NC2CCCc3ccccc32)c1 (stereo not given) | n | n | n | x | x | x
Cn1c(SCC(=O)Nc2ccccc2F)nnc1C1CCCCC1 | n | n | n | n | n | x
Cc1c[n+]([O-])n(-c2ccc(C(=O)O)cc2)n1 | u | n | u | 56µM | n | u
Cc1[nH][nH]c(=O)c1C(c1c(C)[nH][nH]c1=O)c1cn(C)c2ccccc12 | u | n | n | u | 44.7µM | x
COc1ccccc1C(=O)NC(=S)Nc1cc(C(=O)O)ccc1C | n | n | n | n | n | 45µM
Cn1c(C(C)(O)C(O)c2ccccc2)nc2ccccc21 (stereo not given) | x | x | n | n | n | n
c1ccc2nc(N3CCCC3)c(N3CCCC3)nc2c1 | n | n | x | n | n | n[12.7 µM]
Cn1cnnc1SCc1ccc(-c2ccc(Br)cc2)o1 | n | n | n | n | 44.7µM | u
Cc1ccccc1NCc1ccccc1O | u | n | n | 56.2µM | u | 39.8µM
Cc1nc2c(Cl)cccc2[nH]1 | n | n | n | n | n | 56.2µM
COc1ccc(C2CC(=O)N3CN(C4CCCCC4)CSC3=C2C#N)cc1 (stereo not given) | 7.1µM | u | n | x | x | 1.8µM
C(=N\Nc1nc(-c2ccccc2)cs1)/c1cccnc1 | u | n | n | u | 56µM | u
Cc1cc(Nc2ccccc2)c2c([N+](=O)[O-])c(C)cc(C)c2n1 | 25µM | 40µM | n | 32µM | n | 22µM
c1ccc(CNc2nc(-c3ccccc3)nc3ccccc23)cc1 | n | n | x | n | n | n[0.501 µM]
O=C(c1cc(C(F)(F)F)cc(C(F)(F)F)c1)N1CCC[C@@]2(CCN(Cc3ccccc3)C2)C1 | x | x | x | x | n | n[12.7 µM]
CCOc1ccc(-c2n[nH]c(=S)o2)cc1 | u | n | n | x | n | 5.01µM
CCC(CC)C(=O)N1CCN(c2ccccc2)CC1 | n | n | n | n | n | 79.4µM
Cc1c(N=Cc2cc3c(cc2[N+](=O)[O-])OCO3)cccc1[N+](=O)[O-] | u | n | x | x | x | x
CCN(CC(=O)Nc1c(F)cccc1F)C(=O)CCNC(=O)c1ccc([N+](=O)[O-])cc1 | n | n | x | n | x | n[2.33 µM]
O=C(Nc1cc(S(=O)(=O)N2CCOCC2)ccc1N1CCCCC1)c1cc(-c2ccccn2)nc2ccccc12 | 79µM | u | n | n | 13µM | 2.8µM
Nc1ccc2nc(CCCO)[nH]c2c1 | n | n | n | 50µM | n | 28µM
Cc1ccc(S(=O)(=O)N(C)C)cc1NC(=O)COC(=O)C1CCCC1 | 20µM | n | n | n | x | n
CCC(C)(C)n1nnnc1C(c1cc2cc3c(cc2[nH]c1=O)OCO3)N1CCCCC1 (stereo not given) | n | n | n | n | n | n[12.7 µM]
SMILES | JMJD2A Tudor inh | HP1b chromo inh | TDP1 inh | BAZ2B inh | Sfp PPTase inh | G9a block
COCCNC(=O)c1cc(S(=O)(=O)N2CCCCC2)ccc1N1CCOCC1 | n | n | n | u | x | n
O=C(CSc1nc2nn(-c3ccccc3)c(=O)c-2c2n1CCCCC2)Nc1cccc(F)c1 | n | n | n | x | x | x
O=C(CCNC(=O)c1ccc([N+](=O)[O-])cc1)Nc1ccc(F)c(F)c1F | n | n | n | n | n | n
Cc1ccc(C(c2cc(Cl)c3cccnc3c2O)N2CCN(C)CC2)cc1 (stereo not given) | 45µM | u | x | 22µM | 35µM | 3.5µM
Nc1cc2nsnc2cc1Br | n | u | n | n | 40µM | u
COc1ccc(Br)cc1CNC(=O)Nc1cccs1 | n | n | n | n | 50.1µM | u
COc1cc(OC)c(OC)cc1/C=N/Nc1ccc(Cl)nn1 | n | n | x | n | n | n
O=C(Nc1ccc(C(=O)O)cc1)/C(=C\c1ccco1)NC(=O)c1ccc(Br)o1 | u | u | n | n | 50.1µM | 35.5µM
CN(Cc1ccccc1)Cc1c(F)cccc1F | 7.1µM | u | n | 56µM | n | 11µM
Cc1nn(-c2ccccc2)c(C)c1/C=N/N1CCN(Cc2ccccc2)CC1 | x | x | n | x | n | 16.8µM
Cc1ccc(Sc2c(C)nn(C(=O)c3ccc(Cl)cc3)c2C)cc1 | n | n | x | n | x | n
CC(CCc1ccccn1)(CCc1ccccn1)C(=O)c1ccccc1 | n | n | x | x | x | x
CC(C)(CNC(=O)c1ccc(-c2cccc(C(F)(F)F)c2)o1)N1CCOCC1 | n | n | x | n | x | n[12.7 µM]
CC(=O)N1CCC(=NNc2nc3ccccc3[nH]2)CC1 | 25µM | u | n | 28µM | n | 45µM
Cc1cccc(C)c1-n1ncc(C(=O)NCCN2CCN(C)CC2)c1C1CCN(C(=O)OC(C)(C)C)CC1 | n | n | n | n | x | n
COc1ccc(N2CCN(CCCNC(=O)C(=O)c3c(C)n(C)c4ccccc34)CC2)cc1 | u | n | n | 35.5µM | n | 39.8µM
COC(=O)c1c(-c2cccs2)csc1NC(=O)c1ccc(C(C)(C)C)cc1 | u | n | n | n | x | 1.8µM
CC(=O)Nc1ccc(N2C(=O)CC(Sc3nc4ccccc4s3)C2=O)cc1 (stereo not given) | n | n | n | n | n | 28µM
Cn1c(CC(=O)Nc2ccc(Cl)c(Cl)c2)nnc1SCC(=O)N1CCN(c2ccccc2)CC1 | n | n | n | n | n | n
Cc1ccc(C)c(OCC(=O)Nc2ccccc2N2CCCC2)c1 | u | n | n | u | n | 40µM
Cc1sc2ncnc(SCC(=O)NC(C)(C)C)c2c1C | n | n | n | n | n | n
COc1cc(/C=C2\SC(=S)NC2=O)ccc1OS(=O)(=O)c1ccccc1 | x | x | n | 45µM | 50µM | 11µM
CSc1ccccc1C(=O)N1CCC(n2nccc2NC(=O)C(C)(C)C)CC1 | n | n | n | n | n | n
CCCCCCCCS(=O)c1sc2nc(C)cc(C)c2c1N (stereo not given) | n | n | n | n | 45µM | u
Cc1ccc(S(=O)(=O)Nc2ccc(N=Nc3ccc(O)cc3)cc2)cc1 | u | u | n | 44.7µM | n | n
O=C(CSc1cccc2cccnc12)NCc1ccco1 | n | n | n | n | 79.4µM | x
O=[N+]([O-])c1cccc(C(=S)N2CCN(c3ccccc3F)CC2)c1 | u | u | n | u | n | 20µM
